Measurements reported in PubChem BioAssay (NCI).
Compounds without any hit were thinned out: in the full panel of roughly 83,000, 20% have a hit.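 In brief: 96-well plates, 48 h treatment, single concentration, percent growth endpoint.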 The source made the active and inactive calls. How the source made its calls: active means growth percent below 10; inactive means the rest.

How the values were obtained:
Assay in all cases: NCI-60 one-dose screen, 48 h (100 = growth as untreated, 0 = no growth, -100 = all killed)
Conditions in all cases: 10 µM unless noted
SK-MEL-2 melanoma = tested on: SK-MEL-2 melanoma
EKVX NSCLC = tested on: EKVX NSCLC
SN12C renal = tested on: SN12C renal
UO-31 renal = tested on: UO-31 renal
TK-10 renal = tested on: TK-10 renal
ACHN renal = tested on: ACHN renal
CAKI-1 renal = tested on: CAKI-1 renal
A498 renal = tested on: A498 renal
CCRF-CEM leukemia = tested on: CCRF-CEM leukemia
MOLT-4 leukemia = tested on: MOLT-4 leukemia
SR leukemia = tested on: SR leukemia
RPMI-8226 leukemia = tested on: RPMI-8226 leukemia
OVCAR-8 ovarian = tested on: OVCAR-8 ovarian
OVCAR-5 ovarian = tested on: OVCAR-5 ovarian
OVCAR-4 ovarian = tested on: OVCAR-4 ovarian
SK-OV-3 ovarian = tested on: SK-OV-3 ovarian
IGROV1 ovarian = tested on: IGROV1 ovarian
OVCAR-3 ovarian = tested on: OVCAR-3 ovarian
HS 578T breast = tested on: HS 578T breast
NCI/ADR-RES ovarian = tested on: NCI/ADR-RES ovarian

Measured: growth

Cc1ccc(-c2nc(/C=N/Nc3cc(C)nc4ccc(Br)cc34)c(C)o2)cc1
inactive: SK-MEL-2 melanoma 95.8% | A498 renal 86.6% | SK-OV-3 ovarian 105% | HS 578T breast 102%
active: EKVX NSCLC 2.6% | SN12C renal -83.4% | UO-31 renal -98% | TK-10 renal -17.5% | ACHN renal -85.1% | CAKI-1 renal -71.5% | CCRF-CEM leukemia -42.1% | MOLT-4 leukemia -34.7% | SR leukemia 2.27% | RPMI-8226 leukemia -38.5% | OVCAR-8 ovarian -63.5% | OVCAR-5 ovarian -68.7% | OVCAR-4 ovarian -94.3% | IGROV1 ovarian -77.3% | OVCAR-3 ovarian -94.8% | NCI/ADR-RES ovarian -69.9%

CC(C)n1cc2c(N)ncnc2n1
inactive: SK-MEL-2 melanoma 89.5% | EKVX NSCLC 88.1% | SN12C renal 98.2% | UO-31 renal 90% | TK-10 renal 96.6% | ACHN renal 105% | CAKI-1 renal 79.4% | A498 renal 126% | CCRF-CEM leukemia 109% | MOLT-4 leukemia 98.2% | SR leukemia 97.5% | RPMI-8226 leukemia 107% | OVCAR-8 ovarian 108% | OVCAR-5 ovarian 109% | OVCAR-4 ovarian 95.5% | SK-OV-3 ovarian 106% | IGROV1 ovarian 107% | OVCAR-3 ovarian 104% | HS 578T breast 105% | NCI/ADR-RES ovarian 107%

Cc1cc(N/N=C/c2nc(-c3ccc(Cl)cc3)oc2C)c2cc(Cl)ccc2n1
active: SN12C renal -5.24% | CCRF-CEM leukemia -24.3% | MOLT-4 leukemia -20.7% | SR leukemia -6.42% | RPMI-8226 leukemia -35.5% | OVCAR-4 ovarian -84.5% | OVCAR-3 ovarian -34.3%
inactive: SK-MEL-2 melanoma 104% | EKVX NSCLC 92% | UO-31 renal 21.2% | TK-10 renal 30.5% | ACHN renal 63.4% | CAKI-1 renal 90.2% | A498 renal 86.9% | OVCAR-8 ovarian 10.4% | OVCAR-5 ovarian 87.2% | SK-OV-3 ovarian 100% | IGROV1 ovarian 66.3% | HS 578T breast 73.1% | NCI/ADR-RES ovarian 18%

CN1CCOCCOCCOc2ccccc2NC(=O)c2nc(cnc2N)-c2ccc(cc2)S1(=O)=O
inactive: SK-MEL-2 melanoma 49.8% | EKVX NSCLC 80.4% | SN12C renal 64.7% | UO-31 renal 42.1% | TK-10 renal 43.7% | CAKI-1 renal 53.7% | A498 renal 29.3% | RPMI-8226 leukemia 30.3% | OVCAR-8 ovarian 64% | OVCAR-5 ovarian 148% | OVCAR-4 ovarian 46.1% | SK-OV-3 ovarian 41% | IGROV1 ovarian 50.8% | OVCAR-3 ovarian 43.7% | HS 578T breast 66.4% | NCI/ADR-RES ovarian 43.5%
active: ACHN renal 8.87% | CCRF-CEM leukemia 2.07% | MOLT-4 leukemia 0.82% | SR leukemia -16.3%

CC(C)[C@@H]1CC[C@]2(C(=O)NCCCCN=C(N)N)CC[C@]3(C)[C@H](CC[C@@H]4[C@@]5(C)CCC(=O)C(C)(C)[C@@H]5CC[C@]43C)[C@@H]12
inactive: SK-MEL-2 melanoma 83.3% | EKVX NSCLC 81.5% | SN12C renal 60.7% | UO-31 renal 82.6% | TK-10 renal 88.7% | ACHN renal 79.6% | CAKI-1 renal 96.7% | A498 renal 111% | CCRF-CEM leukemia 37.6% | MOLT-4 leukemia 38.6% | SR leukemia 33.6% | RPMI-8226 leukemia 36.3% | OVCAR-8 ovarian 70.2% | OVCAR-5 ovarian 97.4% | OVCAR-4 ovarian 84.3% | SK-OV-3 ovarian 91.7% | IGROV1 ovarian 25.6% | OVCAR-3 ovarian 55.4% | HS 578T breast 73% | NCI/ADR-RES ovarian 101%

COc1cnc2c(c1)C(=O)c1c-2n(CCCN2CCCC2)c(=O)c2cc([N+](=O)[O-])ccc12
active: SN12C renal 8.36% | UO-31 renal -96.3% | ACHN renal -91.2% | CAKI-1 renal -13.6% | A498 renal -97.9% | CCRF-CEM leukemia -16.1% | MOLT-4 leukemia 1.49% | SR leukemia -1.06% | RPMI-8226 leukemia -34.1% | OVCAR-8 ovarian -37.2% | OVCAR-5 ovarian -28.4% | SK-OV-3 ovarian -9.51% | IGROV1 ovarian -5.7% | OVCAR-3 ovarian -72.4% | NCI/ADR-RES ovarian -20.2%
inactive: SK-MEL-2 melanoma 13.8% | EKVX NSCLC 21.7% | TK-10 renal 13.2% | OVCAR-4 ovarian 10.4% | HS 578T breast 35.1%

CCOC(=O)c1c2c(n3ccc(NC(=O)CCN(CC)CC)cc13)C(=O)c1ncccc1C2=O
inactive: SK-MEL-2 melanoma 29.3% | EKVX NSCLC 71.3% | SN12C renal 27.6% | UO-31 renal 28.8% | TK-10 renal 36.5% | ACHN renal 16.1% | CAKI-1 renal 23% | A498 renal 46.9% | CCRF-CEM leukemia 52.9% | MOLT-4 leukemia 29.3% | RPMI-8226 leukemia 51.2% | OVCAR-8 ovarian 57.4% | OVCAR-5 ovarian 90.5% | OVCAR-4 ovarian 63.8% | SK-OV-3 ovarian 36.2% | IGROV1 ovarian 47.3% | OVCAR-3 ovarian 74.7% | HS 578T breast 60.8% | NCI/ADR-RES ovarian 60.2%
active: SR leukemia -2.86%

CCC(=O)OCc1cccc(OC)c1
inactive: SK-MEL-2 melanoma 111% | EKVX NSCLC 91.3% | SN12C renal 99% | UO-31 renal 92.9% | TK-10 renal 119% | ACHN renal 93% | CAKI-1 renal 73.6% | A498 renal 102% | CCRF-CEM leukemia 73.3% | MOLT-4 leukemia 87.9% | SR leukemia 116% | RPMI-8226 leukemia 84.8% | OVCAR-8 ovarian 98.2% | OVCAR-5 ovarian 118% | OVCAR-4 ovarian 94.6% | SK-OV-3 ovarian 103% | IGROV1 ovarian 81% | OVCAR-3 ovarian 107% | HS 578T breast 101% | NCI/ADR-RES ovarian 106%

COc1cccc(/C=C\C(=O)c2ccccc2)c1
inactive: SK-MEL-2 melanoma 105% | EKVX NSCLC 90.7% | SN12C renal 70.1% | UO-31 renal 60.2% | TK-10 renal 102% | ACHN renal 75% | CAKI-1 renal 66.6% | A498 renal 93.8% | CCRF-CEM leukemia 25.2% | MOLT-4 leukemia 28.8% | SR leukemia 47.5% | OVCAR-8 ovarian 81.4% | OVCAR-5 ovarian 94.7% | OVCAR-4 ovarian 47.4% | SK-OV-3 ovarian 107% | HS 578T breast 85.8% | NCI/ADR-RES ovarian 88%
active: RPMI-8226 leukemia 6.17% | IGROV1 ovarian 2.47% | OVCAR-3 ovarian -4.31%

COc1ccc2c(c1)C(=O)/C(=C/c1cccc(OCC(=O)Nc3nc4c(s3)CCCC4)c1)O2
active: SK-MEL-2 melanoma -67.3% | EKVX NSCLC -72.6% | UO-31 renal -78.2% | TK-10 renal -69.6% | ACHN renal -73.4% | CAKI-1 renal -83.5% | CCRF-CEM leukemia -0.645% | MOLT-4 leukemia -47.8% | SR leukemia -17.2% | RPMI-8226 leukemia -6.7% | OVCAR-5 ovarian -13.6% | OVCAR-4 ovarian 8.81% | IGROV1 ovarian -47.4% | OVCAR-3 ovarian -68.6% | HS 578T breast -16.2%
inactive: SN12C renal 28.7% | A498 renal 92% | OVCAR-8 ovarian 10.4% | SK-OV-3 ovarian 119% | NCI/ADR-RES ovarian 10.4%

CCCCCCCCCCCCCC(=O)C(C)N (stereo not given)
active: EKVX NSCLC 5.65% | SN12C renal 5.02% | SR leukemia -2.57%
inactive: SK-MEL-2 melanoma 72.5% | UO-31 renal 64.9% | TK-10 renal 48.5% | ACHN renal 39.2% | CAKI-1 renal 77.6% | A498 renal 11.3% | CCRF-CEM leukemia 60.2% | MOLT-4 leukemia 46.8% | RPMI-8226 leukemia 31.9% | OVCAR-8 ovarian 89.9% | OVCAR-5 ovarian 68.7% | OVCAR-4 ovarian 14.3% | SK-OV-3 ovarian 72.5% | IGROV1 ovarian 53.2% | OVCAR-3 ovarian 73.6% | HS 578T breast 70.6% | NCI/ADR-RES ovarian 75.8%

O=C(O)c1cn(C2CC2)c2cc(N3CCN(Cc4nc5c(cnn5-c5ccc([N+](=O)[O-])cc5)c(=O)[nH]4)CC3)c(F)cc2c1=O
inactive: SK-MEL-2 melanoma 120% | EKVX NSCLC 93.4% | SN12C renal 95.2% | UO-31 renal 71.8% | TK-10 renal 122% | ACHN renal 103% | CAKI-1 renal 94.8% | A498 renal 101% | CCRF-CEM leukemia 99% | MOLT-4 leukemia 99.4% | SR leukemia 97.5% | RPMI-8226 leukemia 98% | OVCAR-8 ovarian 99.9% | OVCAR-5 ovarian 103% | OVCAR-4 ovarian 91.9% | SK-OV-3 ovarian 105% | IGROV1 ovarian 94.2% | OVCAR-3 ovarian 112% | HS 578T breast 105% | NCI/ADR-RES ovarian 106%

CC(C)C1=C[C@@]23CC[C@@H]4[C@](C)(CCC[C@@]4(C)C(=O)OCC#CCN4CCCC4)[C@H]2C[C@@H]1[C@H]1C(=O)OC(=O)[C@H]13
inactive: SK-MEL-2 melanoma 97.1% | EKVX NSCLC 86.4% | SN12C renal 93.2% | UO-31 renal 78.3% | TK-10 renal 101% | ACHN renal 95.9% | CAKI-1 renal 83.6% | A498 renal 78.5% | CCRF-CEM leukemia 85.7% | MOLT-4 leukemia 93.9% | SR leukemia 92% | RPMI-8226 leukemia 80.3% | OVCAR-8 ovarian 115% | OVCAR-5 ovarian 97.3% | OVCAR-4 ovarian 92% | SK-OV-3 ovarian 90.5% | IGROV1 ovarian 81.9% | OVCAR-3 ovarian 94.2% | HS 578T breast 99.2% | NCI/ADR-RES ovarian 99.3%

O=C1c2cccnc2C(=O)c2c1c(C(=O)OCCN1CCOCC1)c1ccccn21
inactive: EKVX NSCLC 13.1% | CAKI-1 renal 14.4% | RPMI-8226 leukemia 10.1% | OVCAR-4 ovarian 24.2% | HS 578T breast 30.3%
active: SK-MEL-2 melanoma 7.23% | SN12C renal -30.4% | UO-31 renal -26.7% | TK-10 renal -6.05% | ACHN renal 7.94% | A498 renal -30.4% | CCRF-CEM leukemia 8.9% | MOLT-4 leukemia -16.2% | SR leukemia -10.1% | OVCAR-8 ovarian 9.13% | OVCAR-5 ovarian -9.33% | SK-OV-3 ovarian -0.946% | IGROV1 ovarian 1.32% | OVCAR-3 ovarian -6.91% | NCI/ADR-RES ovarian 5.58%

CNCc1cccc2c1OCCOCCOCCN(C)S(=O)(=O)c1ccc(cc1)-c1cnc(N)c(n1)C(=O)N2
inactive: SK-MEL-2 melanoma 56.7% | EKVX NSCLC 43.6% | SN12C renal 37% | UO-31 renal 36.5% | TK-10 renal 53.3% | ACHN renal 22.1% | CAKI-1 renal 44.6% | A498 renal 36.7% | RPMI-8226 leukemia 44.6% | OVCAR-8 ovarian 52.9% | OVCAR-5 ovarian 160% | OVCAR-4 ovarian 72.8% | SK-OV-3 ovarian 19.4% | IGROV1 ovarian 42.5% | OVCAR-3 ovarian 42.8% | HS 578T breast 56.9% | NCI/ADR-RES ovarian 80.1%
active: CCRF-CEM leukemia -23.6% | MOLT-4 leukemia 0.352% | SR leukemia -35%
